Experiments:
[1] = molecular target: Sphingosine kinase 1 (Homo sapiens) (UniProt Q9NYA1); conditions: at 1 µM;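 further: mean SPHK1 inhibition value reported from the GSK PKIS kinase panel screen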
[2] = molecular target: T1, Sphingosine kinase 2 (Homo sapiens) (UniProt Q9NRA0); conditions: at 0.1 µM
T1 sequence (whole entry): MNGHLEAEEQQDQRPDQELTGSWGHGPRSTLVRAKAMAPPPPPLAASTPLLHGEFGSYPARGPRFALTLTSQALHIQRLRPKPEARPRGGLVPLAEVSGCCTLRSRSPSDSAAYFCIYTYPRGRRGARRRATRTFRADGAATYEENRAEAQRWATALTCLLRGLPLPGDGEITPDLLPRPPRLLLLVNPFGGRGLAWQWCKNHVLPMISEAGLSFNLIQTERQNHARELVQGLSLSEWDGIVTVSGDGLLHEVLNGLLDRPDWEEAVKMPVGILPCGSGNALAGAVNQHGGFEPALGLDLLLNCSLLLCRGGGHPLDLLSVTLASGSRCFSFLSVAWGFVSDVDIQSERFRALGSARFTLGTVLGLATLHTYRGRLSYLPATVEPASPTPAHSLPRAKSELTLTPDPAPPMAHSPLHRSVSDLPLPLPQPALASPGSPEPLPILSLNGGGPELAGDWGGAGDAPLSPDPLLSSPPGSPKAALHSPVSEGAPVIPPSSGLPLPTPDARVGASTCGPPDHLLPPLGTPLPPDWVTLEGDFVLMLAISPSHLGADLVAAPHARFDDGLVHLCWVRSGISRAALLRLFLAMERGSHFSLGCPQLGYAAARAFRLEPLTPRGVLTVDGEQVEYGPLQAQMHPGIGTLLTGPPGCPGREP

[3] = molecular target: T1, Sphingosine kinase 2 (Homo sapiens); conditions: at 1 µM
[4] = molecular target: Casein kinase II subunit alpha (Homo sapiens) (UniProt P68400); conditions: at 0.1 µM
Chain of Casein kinase II subunit alpha (Homo sapiens) (P68400 whole entry, looked up): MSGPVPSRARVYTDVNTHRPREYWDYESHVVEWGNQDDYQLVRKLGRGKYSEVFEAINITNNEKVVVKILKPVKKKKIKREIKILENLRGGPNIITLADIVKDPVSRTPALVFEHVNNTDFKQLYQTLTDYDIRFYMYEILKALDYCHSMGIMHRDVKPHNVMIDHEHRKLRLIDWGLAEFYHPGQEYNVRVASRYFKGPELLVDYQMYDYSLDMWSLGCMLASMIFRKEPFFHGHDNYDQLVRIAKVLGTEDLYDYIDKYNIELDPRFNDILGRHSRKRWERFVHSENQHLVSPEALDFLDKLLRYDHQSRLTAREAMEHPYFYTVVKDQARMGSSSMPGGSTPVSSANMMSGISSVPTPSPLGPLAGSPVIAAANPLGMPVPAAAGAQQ

[5] = molecular target: Casein kinase II subunit alpha (Homo sapiens) (UniProt P68400); conditions: at 1 µM
[6] = molecular target: T2, Inhibitor of nuclear factor kappa-B kinase subunit alpha (Homo sapiens) (UniProt O15111); conditions: at 0.1 µM
T2 sequence (whole entry): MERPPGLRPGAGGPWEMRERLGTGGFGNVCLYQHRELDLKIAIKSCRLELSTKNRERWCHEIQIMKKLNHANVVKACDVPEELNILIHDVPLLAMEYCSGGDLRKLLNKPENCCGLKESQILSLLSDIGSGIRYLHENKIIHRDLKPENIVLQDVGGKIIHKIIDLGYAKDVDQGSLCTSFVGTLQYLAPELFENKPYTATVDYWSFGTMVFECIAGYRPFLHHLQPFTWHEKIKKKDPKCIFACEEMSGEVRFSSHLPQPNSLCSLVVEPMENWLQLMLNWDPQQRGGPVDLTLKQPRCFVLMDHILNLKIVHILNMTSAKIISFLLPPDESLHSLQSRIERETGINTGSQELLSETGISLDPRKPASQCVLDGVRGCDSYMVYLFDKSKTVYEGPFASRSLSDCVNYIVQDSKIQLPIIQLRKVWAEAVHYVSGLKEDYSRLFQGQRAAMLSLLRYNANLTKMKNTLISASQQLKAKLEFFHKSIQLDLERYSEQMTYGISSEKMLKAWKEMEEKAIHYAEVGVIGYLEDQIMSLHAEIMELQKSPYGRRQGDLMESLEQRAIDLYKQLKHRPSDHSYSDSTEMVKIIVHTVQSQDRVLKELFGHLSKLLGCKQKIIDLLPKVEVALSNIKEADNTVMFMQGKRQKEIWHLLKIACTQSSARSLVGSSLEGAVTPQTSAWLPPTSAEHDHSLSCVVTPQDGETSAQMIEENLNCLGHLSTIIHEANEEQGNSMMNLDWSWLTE

[7] = molecular target: T2, Inhibitor of nuclear factor kappa-B kinase subunit alpha (Homo sapiens); conditions: at 1 µM
[8] = molecular target: T3, Inhibitor of nuclear factor kappa-B kinase subunit beta (Homo sapiens) (UniProt O14920); conditions: at 0.1 µM
T3 sequence (whole entry): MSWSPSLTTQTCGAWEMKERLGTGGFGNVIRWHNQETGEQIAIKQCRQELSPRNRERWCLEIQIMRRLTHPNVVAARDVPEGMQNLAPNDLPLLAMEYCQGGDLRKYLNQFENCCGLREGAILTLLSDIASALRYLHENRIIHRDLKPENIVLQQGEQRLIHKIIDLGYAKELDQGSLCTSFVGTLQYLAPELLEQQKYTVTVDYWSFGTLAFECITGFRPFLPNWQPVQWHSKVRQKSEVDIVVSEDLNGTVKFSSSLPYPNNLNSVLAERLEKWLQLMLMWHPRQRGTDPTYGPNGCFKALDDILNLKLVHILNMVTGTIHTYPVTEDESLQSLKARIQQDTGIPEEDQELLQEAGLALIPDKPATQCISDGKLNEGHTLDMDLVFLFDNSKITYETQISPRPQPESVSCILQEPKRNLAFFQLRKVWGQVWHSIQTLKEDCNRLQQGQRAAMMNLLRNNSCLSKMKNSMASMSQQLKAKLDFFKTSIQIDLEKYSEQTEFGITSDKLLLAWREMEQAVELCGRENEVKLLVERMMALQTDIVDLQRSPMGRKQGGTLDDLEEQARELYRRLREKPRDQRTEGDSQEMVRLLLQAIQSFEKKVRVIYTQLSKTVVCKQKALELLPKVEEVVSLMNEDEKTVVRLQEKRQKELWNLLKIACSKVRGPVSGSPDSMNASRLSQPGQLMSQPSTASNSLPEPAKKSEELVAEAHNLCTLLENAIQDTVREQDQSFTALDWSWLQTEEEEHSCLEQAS

[9] = molecular target: T3, Inhibitor of nuclear factor kappa-B kinase subunit beta (Homo sapiens); conditions: at 1 µM
[10] = molecular target: T4, Inhibitor of nuclear factor kappa-B kinase subunit epsilon (Homo sapiens) (UniProt Q14164); conditions: at 0.1 µM
T4 sequence (whole entry): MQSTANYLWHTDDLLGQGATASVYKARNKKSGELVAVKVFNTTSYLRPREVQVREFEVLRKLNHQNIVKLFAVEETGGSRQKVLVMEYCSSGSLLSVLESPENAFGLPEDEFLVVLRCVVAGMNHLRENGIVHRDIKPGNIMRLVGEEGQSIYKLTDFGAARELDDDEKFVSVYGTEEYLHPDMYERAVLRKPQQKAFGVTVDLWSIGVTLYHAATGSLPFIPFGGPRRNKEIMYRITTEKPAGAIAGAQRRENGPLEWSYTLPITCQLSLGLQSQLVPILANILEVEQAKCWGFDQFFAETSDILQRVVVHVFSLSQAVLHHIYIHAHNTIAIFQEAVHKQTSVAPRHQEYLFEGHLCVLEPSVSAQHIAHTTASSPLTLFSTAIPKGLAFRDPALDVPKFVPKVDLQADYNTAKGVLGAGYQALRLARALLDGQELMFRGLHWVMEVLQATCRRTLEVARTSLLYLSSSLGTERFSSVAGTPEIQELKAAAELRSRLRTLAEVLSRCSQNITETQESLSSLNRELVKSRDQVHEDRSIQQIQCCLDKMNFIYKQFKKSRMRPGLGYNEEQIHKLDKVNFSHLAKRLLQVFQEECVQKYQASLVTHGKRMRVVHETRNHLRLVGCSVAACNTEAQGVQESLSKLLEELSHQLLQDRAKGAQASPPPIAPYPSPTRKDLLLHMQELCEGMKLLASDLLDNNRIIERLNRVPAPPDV

[11] = molecular target: T4, Inhibitor of nuclear factor kappa-B kinase subunit epsilon (Homo sapiens); conditions: at 1 µM
[12] = molecular target: T5, Serine/threonine-protein kinase Nek1 (Homo sapiens) (UniProt Q96PY6); conditions: at 0.1 µM
T5 sequence (whole entry): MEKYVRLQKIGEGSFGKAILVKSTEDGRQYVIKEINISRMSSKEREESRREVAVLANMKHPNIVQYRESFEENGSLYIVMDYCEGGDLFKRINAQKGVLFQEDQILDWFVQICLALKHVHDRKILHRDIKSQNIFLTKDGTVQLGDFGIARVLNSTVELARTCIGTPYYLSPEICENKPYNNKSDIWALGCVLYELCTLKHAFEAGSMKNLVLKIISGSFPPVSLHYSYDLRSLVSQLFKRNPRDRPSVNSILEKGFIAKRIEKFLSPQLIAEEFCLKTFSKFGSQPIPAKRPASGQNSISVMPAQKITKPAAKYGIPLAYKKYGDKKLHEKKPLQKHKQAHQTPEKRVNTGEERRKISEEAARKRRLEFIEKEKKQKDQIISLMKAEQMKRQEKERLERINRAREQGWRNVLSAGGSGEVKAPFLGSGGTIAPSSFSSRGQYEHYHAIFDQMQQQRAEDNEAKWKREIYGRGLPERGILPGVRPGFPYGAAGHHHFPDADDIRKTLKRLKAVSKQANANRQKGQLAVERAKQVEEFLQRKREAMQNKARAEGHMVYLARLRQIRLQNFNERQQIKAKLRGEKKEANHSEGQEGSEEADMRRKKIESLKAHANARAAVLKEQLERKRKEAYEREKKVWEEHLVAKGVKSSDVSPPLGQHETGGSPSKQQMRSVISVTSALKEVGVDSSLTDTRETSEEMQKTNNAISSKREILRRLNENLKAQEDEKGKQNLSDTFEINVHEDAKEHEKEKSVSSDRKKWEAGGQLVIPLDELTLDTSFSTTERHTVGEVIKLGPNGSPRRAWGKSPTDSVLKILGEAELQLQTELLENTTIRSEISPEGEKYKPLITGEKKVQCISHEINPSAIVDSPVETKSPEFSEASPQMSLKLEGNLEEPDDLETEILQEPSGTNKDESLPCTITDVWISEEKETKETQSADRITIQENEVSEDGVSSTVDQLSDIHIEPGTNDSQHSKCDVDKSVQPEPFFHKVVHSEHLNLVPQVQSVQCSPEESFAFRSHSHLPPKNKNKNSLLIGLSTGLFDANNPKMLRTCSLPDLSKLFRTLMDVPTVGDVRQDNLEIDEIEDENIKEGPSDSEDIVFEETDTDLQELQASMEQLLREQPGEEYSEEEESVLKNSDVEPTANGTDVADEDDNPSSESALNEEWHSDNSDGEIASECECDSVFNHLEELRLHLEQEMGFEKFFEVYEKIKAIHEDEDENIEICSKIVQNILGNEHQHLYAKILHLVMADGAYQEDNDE

[13] = molecular target: T5, Serine/threonine-protein kinase Nek1 (Homo sapiens); conditions: at 1 µM
[14] = molecular target: T6, Serine/threonine-protein kinase Nek2 (Homo sapiens) (UniProt P51955); conditions: at 0.1 µM
T6 sequence (whole entry): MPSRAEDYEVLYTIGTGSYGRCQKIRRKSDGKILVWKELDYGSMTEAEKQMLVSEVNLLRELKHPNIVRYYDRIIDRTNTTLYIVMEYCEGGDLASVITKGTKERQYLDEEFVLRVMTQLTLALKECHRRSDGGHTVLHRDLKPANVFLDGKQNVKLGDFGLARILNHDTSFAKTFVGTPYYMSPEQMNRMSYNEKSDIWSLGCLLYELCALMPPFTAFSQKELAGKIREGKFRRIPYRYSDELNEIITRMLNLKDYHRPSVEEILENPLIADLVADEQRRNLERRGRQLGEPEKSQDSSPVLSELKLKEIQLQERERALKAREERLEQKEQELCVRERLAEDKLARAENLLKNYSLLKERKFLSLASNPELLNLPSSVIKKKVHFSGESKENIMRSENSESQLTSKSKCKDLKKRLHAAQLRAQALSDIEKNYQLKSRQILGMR

[15] = molecular target: T6, Serine/threonine-protein kinase Nek2 (Homo sapiens); conditions: at 1 µM
[16] = molecular target: Serine/threonine-protein kinase Nek6 (Homo sapiens) (UniProt Q9HC98); conditions: at 0.1 µM
Chain of Serine/threonine-protein kinase Nek6 (Homo sapiens) (Q9HC98 whole entry): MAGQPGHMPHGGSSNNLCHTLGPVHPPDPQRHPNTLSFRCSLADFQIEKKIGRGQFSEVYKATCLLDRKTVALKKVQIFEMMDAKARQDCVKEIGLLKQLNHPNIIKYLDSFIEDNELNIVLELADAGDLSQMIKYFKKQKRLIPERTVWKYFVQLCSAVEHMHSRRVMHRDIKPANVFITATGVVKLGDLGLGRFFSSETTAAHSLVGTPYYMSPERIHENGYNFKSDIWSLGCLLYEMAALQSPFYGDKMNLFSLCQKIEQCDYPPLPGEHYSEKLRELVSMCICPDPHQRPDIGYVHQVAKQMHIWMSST

[17] = molecular target: Serine/threonine-protein kinase Nek6 (Homo sapiens) (UniProt Q9HC98); conditions: at 1 µM
[18] = molecular target: Serine/threonine-protein kinase Nek7 (Homo sapiens) (UniProt Q8TDX7); conditions: at 0.1 µM
Chain of Serine/threonine-protein kinase Nek7 (Homo sapiens) (Q8TDX7 whole entry, looked up): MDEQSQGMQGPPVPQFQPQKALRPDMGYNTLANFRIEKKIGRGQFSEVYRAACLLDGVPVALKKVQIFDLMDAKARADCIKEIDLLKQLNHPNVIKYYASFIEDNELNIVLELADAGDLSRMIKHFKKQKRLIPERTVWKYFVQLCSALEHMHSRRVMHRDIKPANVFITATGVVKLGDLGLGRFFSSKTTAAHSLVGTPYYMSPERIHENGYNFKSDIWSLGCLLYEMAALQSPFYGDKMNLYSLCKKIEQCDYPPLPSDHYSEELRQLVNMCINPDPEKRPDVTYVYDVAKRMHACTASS

[19] = molecular target: Serine/threonine-protein kinase Nek7 (Homo sapiens) (UniProt Q8TDX7); conditions: at 1 µM
[20] = molecular target: T7, Serine/threonine-protein kinase Nek9 (Homo sapiens) (UniProt Q8TD19); conditions: at 0.1 µM;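 further: reported value is the mean percent inhibition of NEK9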
T7 sequence (whole entry): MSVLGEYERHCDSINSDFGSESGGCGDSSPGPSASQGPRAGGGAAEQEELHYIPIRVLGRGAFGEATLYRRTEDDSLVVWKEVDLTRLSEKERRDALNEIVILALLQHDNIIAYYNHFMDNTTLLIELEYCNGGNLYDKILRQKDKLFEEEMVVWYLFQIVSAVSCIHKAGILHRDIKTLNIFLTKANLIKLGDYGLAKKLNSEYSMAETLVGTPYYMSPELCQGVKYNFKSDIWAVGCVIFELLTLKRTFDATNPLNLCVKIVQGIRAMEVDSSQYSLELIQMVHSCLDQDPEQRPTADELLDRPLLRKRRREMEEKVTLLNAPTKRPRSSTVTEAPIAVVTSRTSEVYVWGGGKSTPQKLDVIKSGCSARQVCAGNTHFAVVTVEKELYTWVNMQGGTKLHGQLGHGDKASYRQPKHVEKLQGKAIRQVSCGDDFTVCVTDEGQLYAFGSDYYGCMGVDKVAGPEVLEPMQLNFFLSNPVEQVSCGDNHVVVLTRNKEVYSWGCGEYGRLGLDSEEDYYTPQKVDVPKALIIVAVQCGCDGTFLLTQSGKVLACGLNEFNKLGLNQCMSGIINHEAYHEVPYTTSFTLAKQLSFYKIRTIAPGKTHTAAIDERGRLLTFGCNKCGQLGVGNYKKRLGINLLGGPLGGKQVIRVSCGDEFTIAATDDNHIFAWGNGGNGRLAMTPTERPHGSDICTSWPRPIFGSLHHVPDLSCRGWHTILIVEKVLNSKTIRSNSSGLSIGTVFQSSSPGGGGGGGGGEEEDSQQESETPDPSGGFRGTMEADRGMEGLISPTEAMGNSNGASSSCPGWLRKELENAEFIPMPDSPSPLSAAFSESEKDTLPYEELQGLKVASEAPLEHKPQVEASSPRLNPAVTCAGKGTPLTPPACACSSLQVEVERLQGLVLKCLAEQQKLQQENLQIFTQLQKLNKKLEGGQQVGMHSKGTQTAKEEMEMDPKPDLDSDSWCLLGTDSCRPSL

Chain of Sphingosine kinase 1 (Homo sapiens) (Q9NYA1 whole entry): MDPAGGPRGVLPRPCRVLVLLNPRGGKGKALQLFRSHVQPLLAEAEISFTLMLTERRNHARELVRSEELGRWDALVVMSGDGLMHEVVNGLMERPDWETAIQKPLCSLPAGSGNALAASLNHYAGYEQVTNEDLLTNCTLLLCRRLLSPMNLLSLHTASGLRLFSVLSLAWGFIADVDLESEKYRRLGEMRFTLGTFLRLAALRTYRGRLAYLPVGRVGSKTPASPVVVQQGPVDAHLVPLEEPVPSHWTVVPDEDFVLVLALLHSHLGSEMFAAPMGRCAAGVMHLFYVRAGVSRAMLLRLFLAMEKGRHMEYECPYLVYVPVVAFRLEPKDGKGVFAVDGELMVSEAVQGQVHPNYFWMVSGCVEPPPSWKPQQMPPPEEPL

SMILES	inhibition [1] [%]	inhibition [2] [%]	inhibition [3] [%]	inhibition [4] [%]	inhibition [5] [%]	inhibition [6] [%]	inhibition [7] [%]	inhibition [8] [%]	inhibition [9] [%]	inhibition [10] [%]	inhibition [11] [%]	inhibition [12] [%]	inhibition [13] [%]	inhibition [14] [%]	inhibition [15] [%]	inhibition [16] [%]	inhibition [17] [%]	inhibition [18] [%]	inhibition [19] [%]	inhibition [20] [%]
COc1ccc2ncnc(Nc3ccc(OCc4ccccc4)cc3)c2c1	-2.59	0.06	0.29	3.44	7.23	2.22	-0.08	2.67	3.67	3.74	1.06	0.79	4.16	1.74	1.37	4.45	2.35	2.47	2.49	-0.31
N#Cc1cccc(Nc2nccc(-c3cnn4ncccc34)n2)c1	-1.39	0	-6.48	20.4	63.9	9.53	31	7.83	20.5	7.68	27.9	2.07	10.9	1.93	6.24	3.54	5.8	-4.91	4.18	7
